nsP2pro primary: inhibitors of chikungunya virus nsP2 protease; FRET peptide cleavage, nsP2pro, fluorescence 1 h; Potency, µM (doses to about 24.9 µM), for inactives: at the top dose activity change, negative = inhibition, actives largely listed as inhibitors; actives 1.1% (n = 31,000); AID 1964107; note: nearly all actives have a fitted effect of over 60% in size
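Enzyme 150 nM, substrate 2.5 uM (both final); Tris-HCl 10 mM pH 8.0 + 0.01% Tween 20; cpd up to 25 uM, 7 pts; 15 min preinc., 1 h RT; fluorescence ex 525/em 598.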
CHIKV nsP2 cell: cell-based CHIKV nsP2 protease inhibition, secondary | cell-based CHIKV nsP2 protease reporter assay | actives 10% (n = 450) | Potency, µM (titrated, usually from 51.1 µM), for inactives: at the top dose activity change, negative = inhibition, actives largely listed as inhibitors | shares compounds with nsP2pro primary; note: nearly all actives have a fitted effect of over 70% in size
Target sequence (Q8JUX6 220-798 limits assumed): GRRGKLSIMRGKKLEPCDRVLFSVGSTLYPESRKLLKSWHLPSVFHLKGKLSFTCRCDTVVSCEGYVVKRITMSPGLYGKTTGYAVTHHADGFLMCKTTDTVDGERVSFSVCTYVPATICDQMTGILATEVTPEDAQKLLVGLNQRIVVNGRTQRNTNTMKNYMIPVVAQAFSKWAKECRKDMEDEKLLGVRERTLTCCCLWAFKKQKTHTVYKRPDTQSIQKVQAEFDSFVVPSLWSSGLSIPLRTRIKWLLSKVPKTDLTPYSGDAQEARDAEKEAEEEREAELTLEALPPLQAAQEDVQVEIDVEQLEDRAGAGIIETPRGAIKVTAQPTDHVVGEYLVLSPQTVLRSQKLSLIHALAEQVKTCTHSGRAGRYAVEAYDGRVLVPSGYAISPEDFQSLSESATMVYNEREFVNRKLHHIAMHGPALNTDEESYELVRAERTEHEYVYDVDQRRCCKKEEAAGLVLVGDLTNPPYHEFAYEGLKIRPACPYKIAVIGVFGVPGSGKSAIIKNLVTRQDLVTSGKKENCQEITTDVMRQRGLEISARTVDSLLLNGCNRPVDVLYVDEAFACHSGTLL
CHIKV NSP2 FL: inhibits full-length CHIKV NSP2 enzyme | actives 39% (n = 410) | shares compounds with nsP2pro primary | Potency, µM (top dose mostly 50.7 µM), for inactives: top-dose activity change, negative = inhibition, hits mostly inhibitors | Full-length CHIKV NSP2 protease enzymatic counterscreen; note: nearly all actives have a fitted effect of over 65% in size
Furin counterscr: selectivity counter-screen for CHIKV nsP2 protease inhibitors: human furin; shares compounds with nsP2pro primary; Recombinant human furin enzymatic counterscreen, fluorogenic substrate; Potency, µM (top dose mostly 50.6 µM), without a hit: at the top dose activity change, negative = inhibition, usual class: inhibitors; actives 6% (n = 410); AID 1964102
NS23 peptide cs: nsP2pro inhibition on native NS2/3 peptide substrate; actives 34% (n = 410); Purified CHIKV nsP2 protease, endogenous NS2/3 peptide cleavage; shares compounds with nsP2pro primary; Potency, µM (doses to about 51 µM), inactives show at the top dose activity change, negative = inhibition, most hits filed as inhibitors; note: nearly all actives have a fitted effect of over 55% in size
Papain counter: selectivity counter-screen for CHIKV nsP2 protease inhibitors: papain | purified papain protease activity, enzymatic inhibition | Potency, µM (series often up to 51 µM), for the others: top-dose activity change, negative = inhibition, hits mostly inhibitors | shares compounds with nsP2pro primary | actives 5% (n = 410)
nsP2pro conf qHTS: CHIKV nsP2 protease inhibition, confirmatory qHTS | Potency, µM (titrated, usually from 25.5 µM), without a hit: at the top dose activity change, negative = inhibition, actives largely listed as inhibitors | AID 1964105 | CHIKV nsP2 protease enzymatic activity, qHTS | actives 43% (n = 410) | shares compounds with nsP2pro primary; note: nearly all actives have a fitted effect of over 75% in size
HCV NS3 4A cs: inhibits HCV NS3/4A protease in an nsP2pro selectivity counterscreen. Potency, µM (top dose mostly 50.9 µM), most hits filed as inhibitors. HCV NS3/4A protease biochemical counterscreen. shares compounds with nsP2pro primary. actives 20% (n = 410); note: nearly all actives have a fitted effect of over 55% in size
Active calls of the source: *; i = inactive; u = inconclusive; [ ] = dose if it differs, or a comment. Shown is part of a subset that was picked to be rich in hits. Calls come from the whole dose curve. % is set by controls: 0 for no effect and ±100 for the full control effect; potency is the fitted concentration of half-maximal effect.

SMILES	nsP2pro primary	others
C=C1C[C@]23C[C@H]1[C@@H](O)C[C@H]2[C@@]12C=C[C@H](O)[C@@](C)(C(=O)O1)[C@H]2[C@@H]3C(=O)O	-21%
CN(C)c1ccc(Nc2c3ccc(NC(=O)CCN4CCCC4)cc3nc3cc(NC(=O)CCN4CCCC4)ccc23)cc1	-23%
CCS(=O)(=O)N1CCN(c2ccc(Nc3ncc(C(N)=O)c(NC4CC4)n3)cc2)CC1	-11%
CN(C)C1(CNC(=O)c2ccc(OC3CCN(C(=O)C4CC4)CC3)cc2)CCCCC1	u	CHIKV nsP2 cell=-10%;CHIKV NSP2 FL=4%;Furin counterscr=-1%;NS23 peptide cs=u;Papain counter=-2%;nsP2pro conf qHTS=16%;HCV NS3 4A cs=i
COc1cccc(CNc2ccc(S(=O)(=O)Nc3ccc(N4CCNCC4)cc3)cc2)c1O	5%
CC1CCc2c(cc(Br)c(F)c2Br)N1C=O (stereo unspecified)	u	CHIKV nsP2 cell=-27%;CHIKV NSP2 FL=u;Furin counterscr=3%;NS23 peptide cs=u;Papain counter=-9%;nsP2pro conf qHTS=u;HCV NS3 4A cs=u
CN(C)C(=O)N1CCCn2nc(CNC(=O)C(=O)c3ccco3)cc2C1	4%
Cc1cnn(-c2cc(N3CCC(n4cc(C5CCCC5)nn4)CC3)ncn2)c1	i
Cc1cc(C)cc(C(=O)NOCCCCCC(=O)NO)c1	-22%
COc1ccc(C2Nc3ccccc3C(=O)N2CCO)cc1COc1c(C)cc(NC(C)=O)cc1C (stereo unspecified)	i
O=C1CCCC2=C1C(c1c(Cl)cccc1Cl)N=C(Nc1nc3ccccc3o1)N2 (stereo unspecified)	i
CS(=O)(=O)c1ncc(N(Cc2ccccc2)Cc2ccco2)c(C(=O)Nc2cccc(C(F)(F)F)c2)n1	-5%
CC1(C)C[C@H]1C(=O)N/C(=C\CCCCSC[C@@H](N)C(=O)O)C(=O)O	-2%
O=C(NC1CCCc2c1cnn2-c1ccc(F)cc1F)c1cnon1 (stereo unspecified)	-5%
Fc1cc(Nc2nc(-c3ccncc3)nc3ccccc23)ccc1N1CCNCC1	1%
CCCCc1nc2cc(/C=C/C(=O)NO)ccc2n1CCN(CC)CC	43%
C=C1CC23CC1CCC2C12OC(=O)C(C)(C(O)C(O)C1O)C2C3C(=O)O (stereo unspecified)	u	CHIKV nsP2 cell=3%[33.5 µM];CHIKV NSP2 FL=u;Furin counterscr=-4%[33.5 µM];NS23 peptide cs=-22%[33.5 µM];Papain counter=-11%[33.5 µM];nsP2pro conf qHTS=u;HCV NS3 4A cs=i
Nc1ccc(-c2ccc(NC(=O)c3cccs3)cn2)cc1	5%
CC(=O)N[C@@H](CCCN=C(N)N)C(=O)N[C@H]1CSSC[C@@H](C(N)=O)NC(=O)[C@H](Cc2c[nH]c3ccccc23)NC(=O)[C@H](CCCN=C(N)N)NC(=O)[C@@H](Cc2ccccc2)NC(=O)[C@H](Cc2cnc[nH]2)NC(=O)[C@@H](C)NC1=O	224%
COc1ccc(CNc2ccc(S(=O)(=O)Nc3nccs3)cc2)c(O)c1	-6%
COc1ccc(NC(=O)N[C@H]2CO[C@H]3[C@@H]2OC[C@@H]3n2nnnc2-c2ccccc2)cc1	-4%[39.2 µM]
Cc1coc2c1C(=O)C(=O)c1c-2ccc2c(C)cccc12	u	CHIKV nsP2 cell=-2%;CHIKV NSP2 FL=u;Furin counterscr=-13%;NS23 peptide cs=u;Papain counter=u;nsP2pro conf qHTS=u;HCV NS3 4A cs=i
O=C(O)Cc1ccc(O)c(O)c1	u	CHIKV nsP2 cell=-3%;CHIKV NSP2 FL=-23%;Furin counterscr=-5%;NS23 peptide cs=u;Papain counter=-7%;nsP2pro conf qHTS=9µM*;HCV NS3 4A cs=8.2µM*
Oc1c(Br)cc(Br)cc1CNC1CCC(O)CC1 (stereo unspecified)	8.8µM*	CHIKV nsP2 cell=-7%;CHIKV NSP2 FL=-5%;Furin counterscr=4%;NS23 peptide cs=-7%;Papain counter=-7%;nsP2pro conf qHTS=-17%;HCV NS3 4A cs=i
CCOCCn1nc(CC)c2nc(N3CCC(C(=O)O)CC3)nc(Nc3cc(C)ccn3)c21	-3%
SMILES	nsP2pro primary	others
O=[S+]([O-])(Nc1ccccc1)c1ccc(NCc2ccc(Cl)cc2O)cc1	-16%
CC(=O)OC1CC(=O)C2(C)C3CC4=C(OC(C)CC4=O)OC3(C)CCC2C1(C)C (stereo unspecified)	94%[10 µM]
CC(=O)OC1C(O)C2C(C)C3=CC(=O)OC3(O)CC2C2(C)CCCC(C)(CO)C12 (stereo unspecified)	-3%[10 µM]
C=C1[C@H](OC(C)=O)[C@H]2[C@@H](OC(=O)c3ccccc3)[C@@H](C)C[C@]2(O)[C@@H](OC(C)=O)[C@H](C)/C=C/C(C)(C)C(=O)[C@H](OC(C)=O)[C@H]1OC(C)=O	6%[10 µM]
CCC(=O)NC(c1ccc(C)cc1)c1cc([N+](=O)[O-])c2cccnc2c1O (stereo unspecified)	i
O=C(CCc1cc2n(n1)CCNC2)NCc1nc2ccc(Cl)cc2[nH]1	i
O=C(NC1CCCCC1)O[C@@H]1CO[C@H]2[C@@H]1OC[C@@H]2n1nnnc1-c1ccccc1	-4%[39.2 µM]
COc1cccc(CCC(=O)N2CCCCC2c2nc(-c3ccncc3)n[nH]2)c1 (stereo unspecified)	i
Cc1ccc(CNS(=O)(=O)c2ccc3[nH]c4c(c3c2)CCCC4)cc1	-16%
CN(C)c1ccc(CNc2nc(-c3ccco3)nn2C(=O)c2cccc([N+](=O)[O-])c2)cc1	-5%
CO[C@H]1/C=C\O[C@@]2(C)Oc3c(C)c(O)c4c(O)c(c(/C=N/N5CCN(C6CCCC6)CC5)c(O)c4c3C2=O)NC(=O)/C(C)=C\C=C/[C@H](C)[C@H](O)[C@@H](C)[C@@H](O)[C@@H](C)[C@H](OC(C)=O)[C@@H]1C	6%
Cc1cc(C(=O)N2CCC(OCCOc3ccc(F)cc3)CC2)nn1C	-6%
C=C(C(=O)O[C@H]1C/C(C)=C/CC/C(CO)=C/[C@H]2OC(=O)C(=C)[C@H]12)C(O)CO (stereo partly specified)	5.4µM*	CHIKV nsP2 cell=u;CHIKV NSP2 FL=10µM*;Furin counterscr=-4%[33.5 µM];NS23 peptide cs=u;Papain counter=-5%[33.5 µM];nsP2pro conf qHTS=4.4µM*;HCV NS3 4A cs=i
COc1ccc2cc(CNc3ccccc3)c(=O)n(CC(=O)Nc3ccc(C(C)=O)cc3)c2c1	-10%
CC(C)Sc1ncc(Cl)c(C(=O)Nc2ccc(S(=O)(=O)N(C)c3ccccc3)cc2)n1	-17%
Cc1cc(C)nc(NC(=S)N2CCN(c3cccc(C(=O)O)c3)CC2)c1	-18%
O=C(C1CCCN([S+](=O)([O-])c2cccc(C(F)(F)F)c2)C1)N1CCC(c2nc3ncccc3[nH]2)C1 (stereo unspecified)	4%
CN1CCc2[nH]cnc2C12CCN(C(=O)Cc1ccc(F)cc1Cl)CC2	-3%
CC1(CO)CC(O)C2(C)CCC3(C)C(=CCC4C5(C=O)CCC(OC6OC(C(=O)O)C(O)C(O)C6OC6OC(C(=O)O)C(O)C(O)C6O)C(C)(C)C5CCC43C)C2C1 (stereo unspecified)	29%[5.1 µM]
C=C1C[C@@]2(O)O[C@@]3(C[C@H]2C(C)C)[C@@H](C)CC[C@@H]13	-26%

Screens: PubChem BioAssay, National Center for Advancing Translational Sciences (NCATS)
